Source: PubChem BioAssay (NCI)
About 79,000 compounds went through this panel and 15% of them were active in at least one assay; those are over-represented in the sample as a whole. A number with no mark means an inactive call. Activity calls are given as the source filed them. Rule as the data show it: active = growth inhibition above about 70%; inactive = the rest.

assay: NCI Yeast Anticancer Drug Screen. Data for the cln2 rad14 strain (AID 165);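 also: 0% = growth equal to vehicle treated cultures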; conditions: S. cerevisiae cln2 rad14 strain, at 5.0 µM (retest, dose inferred, filed as 0.5), stronger effect = higher value
Procedure, shortened: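 Each compound was tested on cln2 rad14 yeast. Inhibition of growth was calculated against vehicle-exposed controls.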

| Compound | growth inhibition |
| --- | --- |
| C/C(=N\NC(=S)N1CCCC1)c1nc2ncccc2[nH]1 | -38% |
| Cc1cc(C)c2c(c1)sc1nncn12 | 46% |
| Cc1ccc(S(=O)(=O)NNC2Oc3cc4c(cc3C(c3ccccc3O)C2C)OCO4)cc1 (stereo not given) | 19% |
| CC1CCC(NCCOC(=O)c2ccc([N+](=O)[O-])cc2)CC1 (stereo not given) | -75% |
| Oc1cc(F)ccc1-c1ccc(F)cc1 | -9% |
| Cn1c(=O)cc[nH]c1=O | 0% |
| CCOc1c(N=Nc2ccccc2OC)c(-c2ccccc2)nn1C(N)=S | -8% |
| CS(C)=O.[Cl-].[Cl-].[NH-]CC(O)CN(Cc1ccccc1)CC(O)CN.[Pt] (stereo not given) | 39% |
| CCOC(=O)C(Cc1cn(S(=O)(=O)c2ccccc2)c2ccccc12)(NC(C)=O)C(=O)OCC | 15% |
| BrCC1(CBr)COC1 | -3% |
| COc1ccc(OC)c2c1C=C[C@H](C1(C)SCCS1)C2C(C)=O (stereo not given in full) | 7% |
| N#Cc1ccccc1[N+](=O)[O-] | -1% |
| O=C1c2cccc3cc4ccccc4c(c23)C(=O)N1CCCNCCNCCCN1C(=O)c2cccc3cc4ccccc4c(c23)C1=O | 83% (active) |
| CC(=O)Oc1ccc(N=[N+]([O-])c2ccc(OC(C)=O)cc2)cc1 | 10% |
| CCOCCNc1ncnc2c1cnn2C | -5% |
| O=Cc1ccc(-c2nccc3c2[nH]c2ccccc23)o1 | 12% |
| O=c1oc2ccccc2c(O)c1C1=N/C(=N/N=C/c2ccc(Cl)cc2)SC1 | 0% |
| Cc1ccccc1Oc1ccccc1N | 9% |
| CCCCCCC(=O)Nc1ccc(OC(=O)CCCCCC)c(=O)cc1 | -14% |
| CC(=O)C(C(C)=O)C1C=CC=CC=C1 | -59% |
| CC(=O)Nc1ccc(N=C2c3ccccc3-c3ccc(NC(C)=O)cc32)cc1 | 3% |
| C/C=C1\CC(C)(CC)C(C#N)(C#N)C(N)=C1C#N (stereo not given) | -9% |
| Cc1cc(Cc2ccc(Cl)cc2)ccc1O | -13% |
| O=C1C=CC(=O)N1c1ccc(-c2nc3ccccc3o2)cc1 | 81% (active) |
| Nc1ccc(O)c2c1C(=O)c1ccccc1C2O (stereo not given) | -10% |
| CC(=O)OC1CCC2(C)C(CCC3C4=CCC(C5COC(=O)C5)C4(C)CCC32)C1 (stereo not given) | -2% |

same assay, conditions: S. cerevisiae cln2 rad14 strain, at 50.0 µM (retest, dose inferred, filed as 5.0), stronger effect = higher value

| Compound | growth inhibition |
| --- | --- |
| C/C(=N\NC(=S)N1CCCC1)c1nc2ncccc2[nH]1 | 97% (active) |
| Cc1cc(C)c2c(c1)sc1nncn12 | 96% (active) |
| Cc1ccc(S(=O)(=O)NNC2Oc3cc4c(cc3C(c3ccccc3O)C2C)OCO4)cc1 (stereo not given) | 97% (active) |
| CC1CCC(NCCOC(=O)c2ccc([N+](=O)[O-])cc2)CC1 (stereo not given) | 41% |
| Oc1cc(F)ccc1-c1ccc(F)cc1 | 98% (active) |
| Cn1c(=O)cc[nH]c1=O | -1% |
| CCOc1c(N=Nc2ccccc2OC)c(-c2ccccc2)nn1C(N)=S | 20% |
| CS(C)=O.[Cl-].[Cl-].[NH-]CC(O)CN(Cc1ccccc1)CC(O)CN.[Pt] (stereo not given) | 14% |
| CCOC(=O)C(Cc1cn(S(=O)(=O)c2ccccc2)c2ccccc12)(NC(C)=O)C(=O)OCC | 33% |
| BrCC1(CBr)COC1 | 30% |
| COc1ccc(OC)c2c1C=C[C@H](C1(C)SCCS1)C2C(C)=O (stereo not given in full) | 83% (active) |
| N#Cc1ccccc1[N+](=O)[O-] | 25% |
| O=C1c2cccc3cc4ccccc4c(c23)C(=O)N1CCCNCCNCCCN1C(=O)c2cccc3cc4ccccc4c(c23)C1=O | 98% (active) |
| CC(=O)Oc1ccc(N=[N+]([O-])c2ccc(OC(C)=O)cc2)cc1 | 23% |
| CCOCCNc1ncnc2c1cnn2C | -1% |
| O=Cc1ccc(-c2nccc3c2[nH]c2ccccc23)o1 | 16% |
| O=c1oc2ccccc2c(O)c1C1=N/C(=N/N=C/c2ccc(Cl)cc2)SC1 | 95% (active) |
| Cc1ccccc1Oc1ccccc1N | 34% |
| CCCCCCC(=O)Nc1ccc(OC(=O)CCCCCC)c(=O)cc1 | 99% (active) |
| CC(=O)C(C(C)=O)C1C=CC=CC=C1 | 77% (active) |
| CC(=O)Nc1ccc(N=C2c3ccccc3-c3ccc(NC(C)=O)cc32)cc1 | 28% |
| C/C=C1\CC(C)(CC)C(C#N)(C#N)C(N)=C1C#N (stereo not given) | -3% |
| Cc1cc(Cc2ccc(Cl)cc2)ccc1O | 99% (active) |
| O=C1C=CC(=O)N1c1ccc(-c2nc3ccccc3o2)cc1 | 96% (active) |
| CCN(CC)CC(O)c1ccnc2c(O)cccc12 (stereo not given) | 32% |
| Nc1ccc(O)c2c1C(=O)c1ccccc1C2O (stereo not given) | 78% (active) |
| CC(=O)OC1CCC2(C)C(CCC3C4=CCC(C5COC(=O)C5)C4(C)CCC32)C1 (stereo not given) | 89% (active) |

same assay, conditions: S. cerevisiae cln2 rad14 strain, at 50.0 µM, stronger effect = higher value

| Compound | growth inhibition |
| --- | --- |
| C/C(=N\NC(=S)N1CCCC1)c1nc2ncccc2[nH]1 | 81.7% (active) |
| Cc1cc(C)c2c(c1)sc1nncn12 | 97.6% (active) |
| Cc1ccc(S(=O)(=O)NNC2Oc3cc4c(cc3C(c3ccccc3O)C2C)OCO4)cc1 (stereo not given) | 97% (active) |
| CC1CCC(NCCOC(=O)c2ccc([N+](=O)[O-])cc2)CC1 (stereo not given) | 31.9% |
| Oc1cc(F)ccc1-c1ccc(F)cc1 | 60.3% |
| Cn1c(=O)cc[nH]c1=O | -0.75% |
| CCOc1c(N=Nc2ccccc2OC)c(-c2ccccc2)nn1C(N)=S | 44% |
| CS(C)=O.[Cl-].[Cl-].[NH-]CC(O)CN(Cc1ccccc1)CC(O)CN.[Pt] (stereo not given) | -6.25% |
| CCOC(=O)C(Cc1cn(S(=O)(=O)c2ccccc2)c2ccccc12)(NC(C)=O)C(=O)OCC | -3.35% |
| BrCC1(CBr)COC1 | -8.15% |
| COc1ccc(OC)c2c1C=C[C@H](C1(C)SCCS1)C2C(C)=O (stereo not given in full) | 72.3% (active) |
| N#Cc1ccccc1[N+](=O)[O-] | 0.35% |
| O=C1c2cccc3cc4ccccc4c(c23)C(=O)N1CCCNCCNCCCN1C(=O)c2cccc3cc4ccccc4c(c23)C1=O | 88% (active) |
| CC(=O)Oc1ccc(N=[N+]([O-])c2ccc(OC(C)=O)cc2)cc1 | 18.4% |
| CCOCCNc1ncnc2c1cnn2C | -0.35% |
| O=Cc1ccc(-c2nccc3c2[nH]c2ccccc23)o1 | 16.1% |
| O=c1oc2ccccc2c(O)c1C1=N/C(=N/N=C/c2ccc(Cl)cc2)SC1 | 50.2% |
| Cc1ccccc1Oc1ccccc1N | 78.4% (active) |
| CCCCCCC(=O)Nc1ccc(OC(=O)CCCCCC)c(=O)cc1 | 98% (active) |
| CC(=O)C(C(C)=O)C1C=CC=CC=C1 | 80% (active) |
| CC(=O)Nc1ccc(N=C2c3ccccc3-c3ccc(NC(C)=O)cc32)cc1 | 43.4% |
| C/C=C1\CC(C)(CC)C(C#N)(C#N)C(N)=C1C#N (stereo not given) | 3.35% |
| Cc1cc(Cc2ccc(Cl)cc2)ccc1O | 51.9% |
| O=C1C=CC(=O)N1c1ccc(-c2nc3ccccc3o2)cc1 | 88% (active) |
| CCN(CC)CC(O)c1ccnc2c(O)cccc12 (stereo not given) | 11.9% |
| Nc1ccc(O)c2c1C(=O)c1ccccc1C2O (stereo not given) | 54.8% |
| CC(=O)OC1CCC2(C)C(CCC3C4=CCC(C5COC(=O)C5)C4(C)CCC32)C1 (stereo not given) | 63.1% |
